High-throughput results from PubChem.
This is a sample that favours compounds with a hit; in the whole collection about 9.2% have one here.
SMN2 splice enh: qHTS Assay for Enhancers of SMN2 Splice Variant Expression | AID 1458, 2008 | HEK293 SMN2-luciferase splicing reporter, luminescence, 30-36 h | 2.8% of 210,000 active | Potency, µM (top dose mostly 46.1 µM), actives largely listed as activators; also: nearly all actives have a fitted effect of over 55% in size
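HEK293 cells carry an SMN2 minigene-luciferase reporter in which exon 7 inclusion puts luciferase in frame. Cells were seeded at 2000 cells/well, attached for 10-12 hours, then exposed to compounds for 30-36 hours at 37C before ONE-Glo luminescence.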
Rab9 promoter act: qHTS Assay for Rab9 Promoter Activators. 2.8% of 320,000 active. Potency, µM (titrated, usually from 9.22 µM), hits mostly activators. AID 485297, 2010. Huh7 Rab9 promoter-luciferase reporter, luminescence, 24 h; also: nearly all actives have a fitted effect of over 60% in size
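Huh7 reporter line, Rab9 promoter upstream of luciferase. Compound exposure 24 h at 37 °C in reduced-serum medium with 10% FBS. Read-out: luminescence.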
ELG1 genotoxic: qHTS screen for small molecules that induce genotoxicity in human embryonic kidney (HEK293T) cells expressing luciferase-tagged ELG1; 1.3% of 330,000 active; HEK293T ELG1-luciferase reporter, luminescence, 16 h; Potency, µM (top dose mostly 46 µM), most hits filed as activators; AID 504466, 2011; also: nearly all actives have a fitted effect of over 60% in size
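Step 1: seed 2,000 HEK293T ELG1-luciferase cells per well. Step 2: add compound or DMSO, incubate 16 hr at 37 °C. Step 3: ONE-Glo, 30 min at room temperature, read luminescence.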
NPC1 prom act: qHTS Assay for NPC1 Promoter Activators. Huh7 NPC1 promoter luciferase reporter, 24 h. 2.4% of 320,000 active. Potency, µM (highest dose often 9.22 µM), most hits filed as activators. AID 485313, 2010; also: nearly all actives have a fitted effect of over 60% in size
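Cells: Huh7 expressing luciferase under the NPC1 promoter, 1500/well. Seeded 2 h, compound added, incubated 24 h at 37 °C. Luciferase reagent, 10 min ambient, then luminescence.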
ELG1 repair inh: qHTS screen for small molecules that inhibit ELG1-dependent DNA repair in human embryonic kidney (HEK293T) cells expressing luciferase-tagged ELG1 | HEK293T ELG1-luciferase reporter, luminescence, 16 h; DNA damage induced by 5-fluorouridine | Potency, µM (top dose mostly 46.1 µM), hits mostly inhibitors | 2.3% of 330,000 active | AID 504467, 2011; also: nearly all actives have a fitted effect of over 55% in size
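Overnight (16 hr) co-exposure of 2,000 cells/well to 5-fluorouridine and compound at 37 °C preceded detection. Luciferase was quantified via ONE-Glo luminescence; loss of signal denotes inhibition.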
FLuc modulator: qHTS profiling assay for firefly luciferase inhibitor/activator using purifed enzyme and Km concentrations of substrates (counterscreen for miR-21 project). Potency, µM (highest dose often 57.5 µM), usual class: inhibitors. Luciferin 4-monooxygenase (Photinus pyralis), P08659. 6.9% of 360,000 active. purified FLuc, Km substrates, luminescence inhibition. AID 588342, 2011; also: nearly all actives have a fitted effect of over 55% in size
Target sequence (P08659 whole entry, looked up): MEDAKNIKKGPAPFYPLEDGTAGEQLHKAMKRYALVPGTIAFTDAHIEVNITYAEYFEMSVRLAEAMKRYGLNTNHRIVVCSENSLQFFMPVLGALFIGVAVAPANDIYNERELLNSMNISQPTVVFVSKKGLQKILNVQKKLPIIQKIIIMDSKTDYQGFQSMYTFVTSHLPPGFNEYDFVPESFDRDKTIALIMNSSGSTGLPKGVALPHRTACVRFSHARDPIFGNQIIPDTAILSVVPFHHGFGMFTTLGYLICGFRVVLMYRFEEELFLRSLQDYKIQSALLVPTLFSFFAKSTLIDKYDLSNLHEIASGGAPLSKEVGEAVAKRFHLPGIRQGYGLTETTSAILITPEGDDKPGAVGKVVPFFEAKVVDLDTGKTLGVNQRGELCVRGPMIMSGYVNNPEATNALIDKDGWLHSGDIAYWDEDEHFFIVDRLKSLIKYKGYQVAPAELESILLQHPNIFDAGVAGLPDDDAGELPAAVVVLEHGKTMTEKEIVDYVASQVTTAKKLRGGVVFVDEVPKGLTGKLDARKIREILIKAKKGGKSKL
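Biochemical qHTS of compounds, final roughly 60 µM downward over six points, against 10 nM purified firefly luciferase using Km concentrations of substrates (10 uM D-luciferin, 10 uM ATP) in Tris acetate pH 7.5 buffer; luminescence output.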
Hits are given with their value; – = inactive; ? = inconclusive; · = no result shown. Calls follow the shape of the dose curve; as a rule, active = well fitted curve in the direction sought with a large enough effect; inconclusive = small, poorly fitted or top-dose-only effect, or another doubt; inactive = no such curve, though single readings can be large; an effect the other way counts as inactive or inconclusive.

SMILES	SMN2 splice enh	Rab9 promoter act	ELG1 genotoxic	NPC1 prom act	ELG1 repair inh	FLuc modulator
O=C(Nc1ccc(NC(=O)c2ccco2)cc1)c1ccc2c(c1)OCCO2	–	–	?	–	?	?
CCN(CC)C(=O)CCCOc1ccc(Cl)cc1Cl	–	?	–	3.2µM	?	?
COc1ccccc1NC(=O)Nc1ccnn1C1CCN(C(=O)c2cccnc2)CC1	·	–	–	–	–	–
COc1ccc2nc(Nc3ccccc3OC)sc2c1	2.8µM	0.35µM	?	1.1µM	?	0.48µM
O=C(COc1ccc(-c2ccccc2)cc1)NNC(=O)Nc1ccccc1	·	–	–	–	–	–
c1cc2[nH]snc2c2nc(C3CC3)nc12	–	–	–	–	5.8µM	?
COC(=O)N/N=C/c1cn(Cc2ccccc2F)c2ccccc12	·	–	–	–	21µM	–
COc1ccc(-c2nnc3c4ccccc4c(C)nn23)cc1	?	?	?	?	?	15.1µM
CC(=O)c1ccc(N/C=C/C(=O)c2ccc(Br)cc2)cc1	·	4µM	6.5µM	2.8µM	?	–
COc1ccc(C(=O)Nc2cc(S(=O)(=O)c3ccc(Cl)cc3)c(O)c(C)c2C)cc1	–	·	·	·	·	8.5µM
COc1ccc(C(=O)Cc2cc(OC)c(OC)cc2[N+](=O)[O-])cc1	?	?	–	?	?	9.5µM
COc1ccc(C(=O)Nc2ccc(-c3nc4cc(C)ccc4o3)c(O)c2)cc1	–	·	·	·	·	–
O=C(Nc1ccc(Cc2ccncc2)cc1)c1ccc(Br)o1	–	–	–	–	?	?
Cc1nc(SCC(=O)NCc2ccco2)c2c(=O)n(C)c(=O)n(CC(C)C)c2n1	–	–	–	–	?	–
C[C@@H](NC(=O)[C@@H]1Cc2ccccc2CN1)C(=O)Nc1ccc2c(c1)OCCO2	·	–	?	–	?	21.3µM
O=S(=O)(c1ccc(F)cc1)N1CCCN(c2nccc(C(F)(F)F)n2)CC1	·	–	–	–	–	–
Cc1cc(OCC(=O)Nc2ccncc2)ccc1[N+](=O)[O-]	–	–	–	–	7.3µM	–
Cc1ccc(C(=O)NCCc2cccc(Cl)c2)cc1[N+](=O)[O-]	–	–	–	–	?	27µM
CN(Cc1ccccc1)S(=O)(=O)c1ccc(N2CCOCC2)nc1	·	–	–	–	–	–
CCCc1cc2c(-c3ccccc3)cc(=O)oc2cc1OCc1ccc(C(=O)O)o1	–	–	–	–	–	?
CCN(CC)C(=O)CSc1nc2c(sc(=S)n2CC)c(=O)n1-c1ccccc1	–	–	–	–	?	–
O=C(Nc1ccc(F)cc1)Nc1cccnc1Cl	·	?	–	–	?	17µM
CC(=O)N(C)c1ccc(N=Nc2c(C)[nH]n(-c3ccccc3)c2=O)cc1	·	–	–	–	–	–
COc1ccc(CC(=O)N/N=C/c2ccc(-c3cccc(C(=O)O)c3)o2)cc1OC	·	–	–	–	–	?
O=C(NCC1OCCc2ccccc21)c1ccc(NC(=O)c2cccc(Br)c2)cc1 (centres undefined)	·	–	–	–	–	–
SMILES	SMN2 splice enh	Rab9 promoter act	ELG1 genotoxic	NPC1 prom act	ELG1 repair inh	FLuc modulator
CC(=O)NS(=O)(=O)c1ccc(NC(=O)c2ccc3c(c2)C(=O)N(CCC(C)C)C3=O)cc1	–	–	–	–	–	–
c1ccc(-c2ccc3[nH]ccc3c2)cc1	·	–	?	?	?	?
COc1ccc(CCNC(=O)C2CCCN(c3nc4ccccc4s3)C2)cc1OC (centres undefined)	·	–	–	–	18µM	–
Cc1cc(C)cc(-n2ccnc2SCC(=O)Nc2nnc(C)s2)c1	·	·	·	·	·	–
Cc1ccc(-c2csc3nnc(SCC(=O)Nc4nsc(-c5ccccc5)n4)n23)cc1	–	·	·	·	·	–
Cc1ccccc1N=Nc1c(C)[nH]n(-c2ccccc2)c1=O	·	–	–	–	–	?
COc1ccccc1OCC(=O)NNC(=O)c1c(-c2ccccc2Cl)noc1C	–	–	–	–	–	–
CC(C)NC(=S)N1CCN(Cc2ccc3c(c2)OCO3)CC1	–	–	–	–	–	–
COc1ccc(C(=O)NCCn2cc(SCC(N)=O)c3ccccc32)cc1	·	–	–	–	?	15.1µM
Cc1cc(C)cc(N=Cc2c(O)c3ccccc3oc2=O)c1	–	–	–	–	–	–
CC(=O)Nc1cc(C(=O)c2ccccc2)ccc1N1CCOCC1	–	–	–	–	–	–
CCOc1ccc(Nc2cc(C)nc(N3CCOCC3)n2)cc1	–	–	–	–	–	–
Fc1cccc(Cn2ccc(-c3ccc4c(c3)OCO4)n2)c1	?	–	–	–	?	21.3µM
Cc1cccc(NC(=S)N2CCCCC2c2cccnc2)c1C (centres undefined)	·	–	–	–	–	–
COc1ccc(C2NN=C(c3ccc(C)cc3)S2)cc1OC (centres undefined)	11µM	1.4µM	?	2.2µM	?	2.4µM
COc1ccc(N2CCN(C(=O)c3cc4ccccc4o3)CC2)cc1	·	–	–	–	–	–
c1ccc(OCc2nc3ccccc3[nH]2)cc1	12.6µM	3.98µM	?	2.82µM	?	12µM
CC(NC(=O)/C(C#N)=C/c1cccs1)c1ccccc1 (centres undefined)	–	–	–	–	–	–
CN(C)c1ncnc2ccc(-c3ccccc3C#N)cc12	–	·	·	·	·	·
Cc1ccc(C)c(NC(=O)CCC(=O)N/N=C/c2cc([N+](=O)[O-])ccc2O)c1	·	–	–	–	13µM	–
O=[N+]([O-])c1ccc(CCNc2cccc3ccccc23)c([N+](=O)[O-])c1	–	–	–	–	–	–
CC(C)(C)n1cnc2cc(NCc3ccccc3O)ccc21	·	–	–	–	?	12µM
Oc1c(Cl)cc(Cl)cc1CNc1ccc(Br)cn1	–	–	?	–	?	?
Cc1cc(Cl)ccc1NC(=O)c1ccc2c(c1)OCO2	·	3.5µM	?	2.2µM	?	12µM
O=C(OCC1COc2ccccc2O1)c1c(F)cccc1F (centres undefined)	·	–	?	–	?	15µM
